Screen size: about 420,000 compounds; about 50,000 (12%) were called active. About 26% were inconclusive and are not listed. Many of the other results were omitted from the sample, so actives are more common in it than they were. Values without a mark were called inactive. The call rests on the fitted dose curve; in most records, active means well fitted inhibition curve with a large enough effect; inconclusive means small, poorly fitted or top-dose-only effect; inactive means flat fitted curve, though single readings scatter.
Test: qHTS for Inhibitors of human tyrosyl-DNA phosphodiesterase 1 (TDP1): qHTS in cells in presence of CPT; further: nearly all actives have a fitted effect of over 55% in size
Details: chicken DT40 Tdp1-/-;hTDP1 cells + 20 nM CPT, ATP luminescence, 48 h; series mostly up to 46.2 µM; activity change, negative = growth inhibition: at the top concentration
Method in brief: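 Chicken DT40 Tdp1-/- cells complemented with human TDP1, 400 cells/well, exposed to compounds plus 20 nM camptothecin for at least 48 h at 37 C; viability read as ATP content by CellTiter-Glo luminescence.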
On the % scale 0 is the no-effect control and ±100 the full control effect; potency means the concentration at half of the fitted maximal effect.

Going from C/C(=N/NS(=O)(=O)c1ccccc1)c1ccc(NC(=O)C(F)(F)F)cc1 to Cc1ccc(C(=O)Nc2c(-c3ccccc3)[nH][nH]c2=O)cc1, the “activity change, negative = growth inhibition” value falls from -2.7% to -3.84%.

First: COCC1CCN(C(=O)C2CCC(=O)N(CC3CCCCC3)C2)CC1 (centres undefined)
Second: Cc1ccc(CNC(=O)Cn2cnc(S(=O)(=O)N3CCCCC3)c2)o1
The “activity change, negative = growth inhibition” value of the first is higher: 5.32% for the first, -4.28% for the second.

First: COc1ccccc1C(=O)Nc1ccc(Nc2ccccc2)cc1
Second: COc1ccccc1NC(=O)c1oc2ccccc2c1NC(=O)COc1ccccc1OC
The “activity change, negative = growth inhibition” value of the first is higher: 22.7% for the first, -15.5% for the second.

Going from COc1ccccc1NC(=S)NC(=O)C(C)C to COc1cccc(CNC(=O)CCN2C(=S)NC(C)(C)CC2C)c1 (centres undefined), the “activity change, negative = growth inhibition” value falls from 15.3% to -8.76%.

First: Cc1ccc(NC(=O)c2oc3ccccc3c2NC(=O)Cc2cccs2)cc1
Second: Cc1c(C(=O)NNC(=O)c2ccncc2)oc2ccccc12
The “activity change, negative = growth inhibition” value of the first is lower: -14.1% for the first, 22.9% for the second.

Going from C#CCOCCOCCOCCNc1nc(N2CCN(C(=O)C([C@@H](C)CC)n3cc(C(N)COC(=O)C(F)(F)F)nn3)CC2)nc(N2CCN(C(=O)[C@H](Cc3ccc(O)cc3)n3cc(C(N)[C@H](C)CC)nn3)CC2)n1 (some centres undefined) to C/C=C/C1=C(C(=O)O)N2C(=O)[C@@H](NC(=O)[C@H](N)c3ccc(O)cc3)[C@H]2SC1, the “activity change, negative = growth inhibition” value rises from -7.81% to 22.8%.

First: CCOc1ncccc1C(=O)OCC(=O)c1c[nH]c2ccccc12
Second: CN(CCOc1ccccc1)C(=O)c1cc(COc2c(F)cccc2F)on1
The “activity change, negative = growth inhibition” value of the first is lower: -25.7% for the first, -21% for the second.

Going from CC1CN(C(=S)Nc2ccc(S(N)(=O)=O)cc2)CC(C)O1 (centres undefined) to COc1nc(N(C)C)nc(N2CC(=O)N(CCNS(=O)(=O)c3ccc(C)cc3)C2=N)n1, the “activity change, negative = growth inhibition” value rises from -15.7% to 17.4%.

First: O=C(NNc1cc(Cl)cc(Cl)c1)c1c(F)cccc1Cl
Second: CN(CC(=O)NNC(=O)CNC(=O)c1ccccc1Cl)S(=O)(=O)c1ccc(Cl)cc1
The “activity change, negative = growth inhibition” value of the first is higher: -10.4% for the first, -22% for the second.

First: CC(=O)Nc1ccc(NC(=O)CSc2nnc3c4cc(Br)ccc4n(C)c3n2)cc1
Second: Cc1ccc(NC(=O)Cn2cnc3c(OCc4ccccc4)ncnc32)cc1C
The “activity change, negative = growth inhibition” value of the first is lower: -12.3% for the first, -10.5% for the second.

Going from O=C(CSc1ccc(Cl)cc1)NC1CC1 to Cc1cnc(CN(C)C(=O)CC2C(=O)NCCN2Cc2cccc(F)c2F)[nH]1 (centres undefined), the “activity change, negative = growth inhibition” value rises from -22.6% to 2.68%.

Compared with CCCC1NC(=O)NC(C)=C1C(=O)OCC (centres undefined), CCCCn1c(N)c(N(CC)C(=O)c2ccccc2C(F)(F)F)c(=O)[nH]c1=O is lower in “activity change, negative = growth inhibition” value: 13.2% for the first, 3.08% for the second.

In the case of Cc1ccc(C(=O)Nc2c(C(=O)NC(C)(C)C)oc3ccccc23)cc1, the Potency is reported as 20.6 µM (active).
With COc1ccccc1C(=O)Nc1c(C(=O)Nc2ccc(C)cc2)oc2ccccc12 the Potency was 20.6 µM (active).
In the case of COc1ccccc1NC(=O)c1oc2ccccc2c1NC(=O)C(C)C, the Potency is reported as 10.3 µM (active).
In the case of C=C1C(=O)[C@]23C[C@H]1CCC2[C@@]1(C)C(C[C@@H]3O)[C@](C)(C(=O)O)CC[C@@H]1O (some centres undefined), the Potency is reported as 1.84 µM (active).
With Cc1ccc(CNC(=O)Cn2cnc3c(NCc4ccccc4)ncnc32)o1 the Potency was 18.4 µM (active).

From PubChem BioAssay AID686979 (National Center for Advancing Translational Sciences (NCATS), 2013)
